# Measured values from PubChem BioAssay AID651622 (National Center for Advancing Translational Sciences (NCATS), 2012).
# A number with no mark means an inactive call.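 The calls were made as follows: active = inhibition of the USP46/UAF1 deubiquitinase of at least 60% at 114 µM in the gel test; inconclusive = inhibition from 30% up to under 60%; inactive = inhibition below 30%.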
# Molecular target: Ubiquitin carboxyl-terminal hydrolase 46 (Homo sapiens) + WD repeat-containing protein 48 (Homo sapiens) (UniProt P62068+Q8TAF3)
# Sequence (P62068 whole entry, looked up): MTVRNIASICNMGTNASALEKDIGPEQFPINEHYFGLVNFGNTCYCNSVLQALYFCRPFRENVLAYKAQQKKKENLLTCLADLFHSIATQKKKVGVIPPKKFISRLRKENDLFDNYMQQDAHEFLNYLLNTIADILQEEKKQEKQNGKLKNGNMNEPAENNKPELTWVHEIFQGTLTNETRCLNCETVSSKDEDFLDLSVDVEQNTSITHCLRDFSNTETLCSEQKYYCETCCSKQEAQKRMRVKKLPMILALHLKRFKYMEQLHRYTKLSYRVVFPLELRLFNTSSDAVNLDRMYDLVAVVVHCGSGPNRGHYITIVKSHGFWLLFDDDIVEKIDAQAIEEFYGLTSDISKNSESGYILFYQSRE
# Sequence (Q8TAF3 whole entry, looked up): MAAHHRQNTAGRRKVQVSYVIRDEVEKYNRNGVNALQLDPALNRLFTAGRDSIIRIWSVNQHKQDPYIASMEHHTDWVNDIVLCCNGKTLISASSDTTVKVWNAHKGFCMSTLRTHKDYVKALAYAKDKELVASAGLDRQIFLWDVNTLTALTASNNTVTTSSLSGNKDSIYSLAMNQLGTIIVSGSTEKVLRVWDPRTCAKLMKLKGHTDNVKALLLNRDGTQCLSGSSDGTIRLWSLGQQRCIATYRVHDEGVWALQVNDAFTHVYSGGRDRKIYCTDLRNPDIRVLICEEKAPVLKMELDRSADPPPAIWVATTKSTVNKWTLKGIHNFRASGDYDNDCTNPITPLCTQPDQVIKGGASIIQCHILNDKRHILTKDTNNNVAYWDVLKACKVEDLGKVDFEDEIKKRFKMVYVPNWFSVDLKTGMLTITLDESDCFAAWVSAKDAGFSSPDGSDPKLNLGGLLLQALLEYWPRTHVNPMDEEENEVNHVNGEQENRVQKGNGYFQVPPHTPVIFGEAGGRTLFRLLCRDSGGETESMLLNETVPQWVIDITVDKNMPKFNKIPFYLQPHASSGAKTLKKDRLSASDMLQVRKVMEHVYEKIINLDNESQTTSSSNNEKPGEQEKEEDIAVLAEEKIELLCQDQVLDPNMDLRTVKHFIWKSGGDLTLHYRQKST
# Assay: Inhibitors of USP1/UAF1: SAR in USP46/UAF1 diubiquitin SDS-PAGE gel assay
# Settings: USP46/UAF1 K63 diubiquitin cleavage; series mostly up to 114 µM; inhibition: at the top concentration
# Description: Deubiquitinating enzymes (DUBs) are a class of enzymes that can cleave isopeptide bond formed between the C-terminal carboxylate of ubiquitin and a lysine side-chain amino group on the target protein. Among them, ubiquitin specific proteases (USPs) constitute the largest DUB family. Human USPs are emerging as promising targets for pharmacological intervention because of their connection to a number of human diseases, including prostate, colon and breast cancer (1, 2), pediatric acute lymphoblastic leukemia (3), and familial cylindromatosis (4). The advantage of inhibiting USPs lies in the potential specificity of therapeutic intervention that can lead to better efficacy and reduce nonspecific side effects. In a collaboration between the University of Delaware and the NIH Chemical Genomics Center, a high-throughput screen assay was developed to screen for USP1/UAF1 inhibitors (5). […]
# The inhibition assay contains 100 nM USP46/UAF1, 2 microM K63 linked diubiquitin, and inhibitors at varied concentrations (0.08 microM - 114 microM). […] The intensity of the individual diubiquitin and monoubiquitin band was quantified using Quantity One 4.3.1 (Biorad, Hercules, CA). The percentage of the conversion was determined and used to calculate the reaction rate. […]
row,Structure (SMILES),inhibition
1,Cc1cnc(-c2ccccc2C(C)C)nc1NCc1ccc(-n2ccnn2)cc1,9%
